Compound activity deposited in PubChem BioAssay by several laboratories.
PTK2B oligo ant: antagonists of human Pyk2 oligomerization | Q293 cells, Pyk2 FERM NanoBiT luminescence; stronger effect = lower value | z-score (the deposit names both 25 µM and 10 µM) | Q14289 | 0.83% of 99,000 active;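 active = Z-score of -3 or lower, scaled per plate to the spread of control and sample wells; inactive = z-score above -3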;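 note: negative z-score means lost luminescence so less FERM oligomerization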
CD11b adhes enh: increases human CD11b/CD18 adhesion to fibrinogen. K562 CD11b/CD18 adhesion to fibrinogen, ATPlite luminescence. activation, % at 10 µM. 0.07% of 93,000 active. AID 1499. P05107+P11215;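 active = 10 µM primary screen giving 50% or more activity, confirmed by 40% or more on retest at that dose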
Ec RNAP inh: inhibitors of Escherichia coli RNA polymerase | P0A8V2 | E. coli RNA polymerase, fluorescence transcription assay | inhibition, %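 (tested at 10 µM)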 | 0.2% of 62,000 active | AID 559; in the data active = inhibition above about 20%;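 note: 0% = enzyme without compound and 100% = no enzyme blank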
Cav32 inh: blocks human Cav3.2 T-type calcium channel; Cav3.2-expressing cells, Fluo-4 calcium fluorescence FDSS; stronger effect = lower value; B-score at 10 µM; 4% of 100,000 active; AID 449739;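 active = single-dose well whose peak fluorescence ratio is a statistical outlier from its plate by either plate-standardised score or position-corrected B-score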
Mac1 fbg inh: blocks human CD11b/CD18 adhesion to fibrinogen; K562 CD11b/CD18 adhesion to fibrinogen, ATPlite luminescence; Mn2+ added to activate the integrin; P05107+P11215; AID 1497; 0.54% of 93,000 active; inhibition, % at 10 µM;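 active = primary inhibition of 50% or more at 10 µM, then 40% or more on retest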
* marks the source's active call; other numbers are inactive results. Compounds with a hit are over-represented: about 4.2% of the library has one in this group of screens.

O=c1[nH]c2ccccc2n1C1CCN(CCCC(c2ccc(F)cc2)c2ccc(F)cc2)CC1 was read as Ec RNAP inh 9.3 and Cav32 inh -4.76*.
`CC(O)(CS(=O)(=O)c1cccc(C(F)(F)F)c1)C(=O)Nc1ccc(C(F)(F)F)cc1` (stereo not given) gave PTK2B oligo ant -0.28 and Cav32 inh -1.43.
CN1C(=O)C2C[C@@]3(Br)c4ccccc4N(OOSc4ccccc4)[C@H]3N2C(=O)[C@@H]1Cc1ccccc1 (stereo not given in full) was read as Cav32 inh -0.659.
`Nc1c(C(=O)NC2CCCC2)c2nc3ccccc3nc2n1CC1CCCO1` (stereo not given) gave PTK2B oligo ant -0.24, CD11b adhes enh 0.0, Ec RNAP inh 0.8, Cav32 inh -6.44* and Mac1 fbg inh -1.2.
COC(=O)C1=C(c2cccc(OC)c2OC)C[C@@H]2CC[C@H]1N2C(=O)NCc1cccc2ccccc12 was read as Cav32 inh -0.677.
COC(=O)C1=C(c2cccc(OC)c2OC)C[C@@H]2CC[C@H]1N2C(=O)NCc1ccc(C(F)(F)F)cc1 was read as Cav32 inh -0.638.
For O=C(Cn1cc(C(=O)c2ccccc2)c2ccccc21)NCc1ccco1 the results were PTK2B oligo ant -3.24*, CD11b adhes enh 1.0, Ec RNAP inh 5.6, Cav32 inh -3.16 and Mac1 fbg inh 6.4.
For COc1ccc(C2(c3cccc(O)c3OC)CCN(C(C)=O)CC2)cc1O the results were Cav32 inh -0.0468.
CCCCn1c(O)c(C(CC)=Nc2ccc(C(=O)O)cc2)c(=O)[nH]c1=O was read as PTK2B oligo ant 0.27, Ec RNAP inh 7.5 and Cav32 inh 0.961.
CC/C(=N\N1CCN(C)CC1)c1c(O)[nH]c(=O)[nH]c1=O was read as CD11b adhes enh 4.0 and Mac1 fbg inh -3.5.
C=C1C(=O)O[C@@H]2C[C@@H](C)[C@@H]3C4OC4C(=O)[C@@]3(C)[C@@H](O)[C@H]12 (stereo not given in full) was read as Cav32 inh -0.129.
For O=C(Cn1ncc2c3ccccc3n(Cc3ccc(F)cc3)c2c1=O)N1CCC2(CC1)OCCO2 the results were PTK2B oligo ant -0.59, Ec RNAP inh 8.2 and Cav32 inh -7.98*.
OC[C@@H](O)CCl was read as Cav32 inh 0.464.
For O=C1CC(N2CCC(n3c(=O)[nH]c4ccccc43)CC2)C(=O)N1c1ccc(F)cc1 (stereo not given) the results were PTK2B oligo ant -0.01, CD11b adhes enh -1.4, Ec RNAP inh 8.0 and Mac1 fbg inh -0.5.
CCCC/C(=N\O)c1c[nH]c2ccccc12 was read as PTK2B oligo ant -0.78, CD11b adhes enh -3.4, Cav32 inh -4.11 and Mac1 fbg inh 5.2.
`O=P(Nc1ccccc1)(Nc1ccccc1)Oc1cccc(Cl)c1` gave PTK2B oligo ant -2.18 and Cav32 inh -7.1*.
For C[N+]1(C)CCC(OC(=O)C(c2ccccc2)c2ccccc2)CC1 the results were Cav32 inh -4.37*.
Screening O=c1c2ccccc2[se]n1-c1ccccc1 returned Ec RNAP inh 36.7*.
For O=C(Oc1c(Cl)cc(Cl)c2ccccc12)N1CCCCC1 the results were PTK2B oligo ant -0.92, CD11b adhes enh -4.8, Cav32 inh 0.0174 and Mac1 fbg inh 55.5*.
Cc1nn(-c2ccccc2)c(Cl)c1C1C(C#N)=C(N)Oc2c1c(=O)oc1ccccc21 (stereo not given) was read as PTK2B oligo ant -3.2*, CD11b adhes enh -6.8, Ec RNAP inh 5.8 and Mac1 fbg inh 21.2.
Screening CN1C2CCC1CC(OC(c1ccccc1)c1ccccc1N)C2 (stereo not given) returned Cav32 inh 0.0839.
Screening CCCCn1c(O)c(C(CC)=NCc2ccc3c(c2)OCO3)c(=O)[nH]c1=O returned PTK2B oligo ant -1.94, CD11b adhes enh -1.9, Ec RNAP inh -0.7, Cav32 inh -5.06* and Mac1 fbg inh 10.8.
For CCC(=NCc1ccco1)c1c(O)n(C2CCCCC2)c(=O)[nH]c1=O the results were PTK2B oligo ant -0.25, CD11b adhes enh 2.3, Ec RNAP inh -4.7, Cav32 inh -6.8* and Mac1 fbg inh 1.8.
Screening CCNC(=O)NC(=O)C(C)OC(=O)c1c(C)nn(Cc2ccccc2)c1Cl (stereo not given) returned CD11b adhes enh 3.0 and Mac1 fbg inh 0.4.
CC1CCN(S(=O)(=O)c2ccc(NN=C(C#N)C#N)cc2)CC1 was read as CD11b adhes enh -9.4, Cav32 inh -8.41* and Mac1 fbg inh 98.5*.
O=C(c1ccccc1)c1cn(CC(=O)N2CCCc3ccccc32)c2ccccc12 was read as PTK2B oligo ant -2.13, CD11b adhes enh -4.1, Cav32 inh -2.4 and Mac1 fbg inh -8.8.
For COCCOC(=O)C1=C(N)OC(C)=C(C(=O)OC)C12C(=O)Nc1ccccc12 (stereo not given) the results were PTK2B oligo ant 2.13, CD11b adhes enh -0.1, Ec RNAP inh 2.3, Cav32 inh 0.625 and Mac1 fbg inh -20.2.
Screening CCCCCCn1c(O)c(C(C)=NC)c(=O)[nH]c1=O returned PTK2B oligo ant -1.43, CD11b adhes enh 7.9, Cav32 inh -0.791 and Mac1 fbg inh -19.8.
`CCOC(=O)C1=C(C)OC(N)=C(C(=O)OCC)C12C(=O)Nc1ccc(Br)cc12` (stereo not given) gave PTK2B oligo ant 0.52, CD11b adhes enh -1.4, Ec RNAP inh 10.4, Cav32 inh -3.81* and Mac1 fbg inh 5.4.
`CCC(=Nc1ccc(OC)cc1OC)c1c(O)n(C2CCCCC2)c(=O)[nH]c1=O` gave PTK2B oligo ant -3.4*, CD11b adhes enh -8.0, Ec RNAP inh 6.9, Cav32 inh -3.06 and Mac1 fbg inh 25.5.
COc1ccn(C)c(=O)c1C#N was read as Cav32 inh -0.0914.
CCC(=NCc1cccnc1)c1c(O)n(C2CCCCC2)c(=O)[nH]c1=O was read as PTK2B oligo ant -3.52*, CD11b adhes enh 0.4, Ec RNAP inh 7.8, Cav32 inh 0.65 and Mac1 fbg inh 6.4.
Cc1c2cnn(CC(=O)N3CCC4(CC3)OCCO4)c(=O)c2c(C)n1Cc1ccccc1 was read as PTK2B oligo ant 0.56, CD11b adhes enh -0.4, Ec RNAP inh -1.6, Cav32 inh 0.268 and Mac1 fbg inh -27.5.
COc1ccc(NP(=O)(Nc2ccc(OC)cc2)Oc2ccccc2)cc1 was read as CD11b adhes enh -0.4 and Mac1 fbg inh 3.1.
For O=C1C(=O)c2ccccc2-c2ccccc21 the results were CD11b adhes enh -7.3, Cav32 inh -0.104 and Mac1 fbg inh 60.2*.
Screening CCC(=NCCCN(CC)CC)c1c(O)n(C2CCCCC2)c(=O)[nH]c1=O returned PTK2B oligo ant 0.34, CD11b adhes enh 1.3, Ec RNAP inh 7.2, Cav32 inh 0.189 and Mac1 fbg inh -1.5.
`CCCCn1c(O)c(C(C)=NC(Cc2c[nH]c3ccccc23)C(=O)OC)c(=O)[nH]c1=O` (stereo not given) gave PTK2B oligo ant -1.54, CD11b adhes enh 2.5, Ec RNAP inh 5.0, Cav32 inh -4.34* and Mac1 fbg inh -13.4.
